Holding throughout (assay): NCI-60 one-dose screen, 48 h (100 = growth as untreated, 0 = no growth, -100 = all killed)
Holding throughout (details): 10 µM unless noted

The subject of assay [1] is SR leukemia.
The test system of assay [2] is RPMI-8226 leukemia.
Assay [3] relates to OVCAR-8 ovarian.
In assay [4] the test system is OVCAR-5 ovarian.
The subject of assay [5] is OVCAR-4 ovarian.
Assay [6] concerns SK-OV-3 ovarian.
The test system of assay [7] is IGROV1 ovarian.
Assay [8] relates to OVCAR-3 ovarian.
Assay [9] relates to HS 578T breast.
Assay [10] has as its system NCI/ADR-RES ovarian.
Assay [11] deals with T-47D breast.
The test system of assay [12] is BT-549 breast.
Assay [13] has as its system MDA-MB-435 melanoma.
The subject of assay [14] is SW-620 colon.
Assay [15] concerns MCF7 breast.
For assay [16], the system named is HCT-116 colon.
Assay [17] concerns HCC-2998 colon.
For assay [18], the system named is KM12 colon.

Compounds without any hit were thinned out: in the full panel of roughly 83,000, 20% have a hit.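 Plates (96-well) were seeded with cells, treated with compound at one concentration, and incubated for 48 hours before percent growth was determined.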 Active and inactive are the calls of the source. Rule for the calls: active = growth percent below 10; inactive = the rest.

`CC(C)N1CN2C(=S)NC3C2N(C1)C(=S)N3C` (stereo unspecified): the growth in assay [1] is 88.6% (inactive); in assay [2], 91.7% (inactive); in assay [3] it was 102% (inactive); in [4], 107% (inactive); in assay [5], 117% (inactive); in assay [6], 109% (inactive). Besides, the growth in [7] was 103% (inactive); in [8] it was 103% (inactive); in [9], 95.6% (inactive); in assay [10] it was 106% (inactive); in assay [11], 92.4% (inactive); in [12] it was 124% (inactive). The growth in assay [13] is 104% (inactive); in [14], 101% (inactive); in [15], 93% (inactive); in assay [16], 105% (inactive); in assay [17], 113% (inactive); in assay [18], 94.4% (inactive).

`O=C(NCCCN1CCOCC1)c1cccc(N2C(=O)/C(=C/c3ccc(F)cc3)SC2=S)c1`: the growth was 98.9% (inactive) in [1]; 102% (inactive) in assay [2]; 100% (inactive) in assay [3]; 104% (inactive) in assay [4]; 93.8% (inactive) in assay [5]; 108% (inactive) in [6]. Moreover, the growth in assay [7] was 90.7% (inactive); in assay [8] it was 99.5% (inactive); in assay [9], 82.2% (inactive); in [10] it was 98.5% (inactive); in assay [11], 91.7% (inactive); in [12] it was 96.8% (inactive). The growth in [13] is 95.3% (inactive); in assay [14] it was 95.9% (inactive); in assay [15], 92.9% (inactive); in [16], 96.7% (inactive); in assay [17] it was 97.1% (inactive); in assay [18], 99.6% (inactive).

For the molecule `Cc1cc(=O)[nH]c2c(C#N)cnn12`, the growth in assay [1] is 112% (inactive); in assay [2], 101% (inactive); in assay [3], 98.7% (inactive); in [4], 97.7% (inactive); in assay [5], 111% (inactive); in assay [6], 106% (inactive). Moreover, the growth in [7] was 97.2% (inactive); in [8], 101% (inactive); in [9] it was 92.6% (inactive); in assay [10], 102% (inactive); in [11], 99.6% (inactive); in [12], 107% (inactive). Further, the growth in assay [13] is 104% (inactive); in [14], 92.4% (inactive); in assay [15] it was 93.2% (inactive); in [16] it was 98.5% (inactive); in assay [17], 101% (inactive); in assay [18], 107% (inactive).

In the case of `CC(C)CCC[C@@H](C)[C@H]1CC[C@H]2[C@@H]3CC=C4C[C@@H](C(C(=O)O)C(=O)O)CC[C@]4(C)[C@H]3CC[C@]12C`, the growth was -39.7% (active) in assay [1]; -26.9% (active) in assay [2]; -19.8% (active) in [3]; 45.2% (inactive) in [4]; 0.439% (active) in [5]; -5.5% (active) in assay [6]. Also, the growth is -35.5% (active) in assay [7]; -73.5% (active) in assay [8]; -12.7% (active) in [9]; -1.29% (active) in assay [10]; -13.8% (active) in assay [11]; -22.6% (active) in assay [12]. Also, the growth in [13] is -55.6% (active); in assay [14], -39.7% (active); in [15], 1.84% (active); in [16], -61.3% (active); in assay [17], -47.5% (active); in assay [18], -74.4% (active).

For `O=[N+]([O-])c1ccc(S(=O)(=O)N2CCN(C3=NS(=O)(=O)c4ccccc4N3c3ccccc3)CC2)cc1`, the growth in [1] was 40.5% (inactive); in assay [2], 58.7% (inactive); in assay [3], 93.1% (inactive); in [4] it was 95% (inactive); in assay [5], 99.8% (inactive); in assay [6], 102% (inactive). Further, the growth in [7] was 97% (inactive); in assay [8] it was 94.4% (inactive); in [9], 109% (inactive); in [10] it was 92.9% (inactive); in assay [11], 115% (inactive); in assay [12], 99.8% (inactive). Moreover, the growth is 97.2% (inactive) in assay [13]; 103% (inactive) in assay [14]; 101% (inactive) in [15]; 91.2% (inactive) in assay [16]; 91.3% (inactive) in assay [17]; 110% (inactive) in [18].

Turning to `O=C(CCC(=O)N/N=C/c1ccccc1O)N/N=C/c1ccccc1O`, the growth in assay [1] was 27% (inactive); in assay [2], 83% (inactive); in assay [3] it was 46.4% (inactive); in [4] it was 82.7% (inactive); in assay [5], 26.2% (inactive); in assay [6], 50.8% (inactive). For the same molecule, the growth in assay [7] was 48.5% (inactive); in assay [8], 23.4% (inactive); in assay [9], 76.9% (inactive); in assay [10], 46.9% (inactive); in assay [11], 51.5% (inactive); in assay [12], 76.5% (inactive). In addition, the growth is 64.8% (inactive) in assay [13]; 44.8% (inactive) in assay [14]; 39.9% (inactive) in assay [15]; 25.9% (inactive) in [16]; 46% (inactive) in [17]; 33% (inactive) in assay [18].

Regarding `COc1ccc(C(c2cc(OC)c(OC)c(OC)c2)N2CCN(c3ccccc3)CC2)cc1` (stereo unspecified), the growth in [1] was 33.2% (inactive); in [2], 89.3% (inactive); in [3], 99.1% (inactive); in [4], 102% (inactive); in assay [5], 89.9% (inactive); in assay [6], 78.5% (inactive). Further, the growth in assay [7] was 72.7% (inactive); in assay [8], 90.1% (inactive); in assay [9], 101% (inactive); in [10], 85.9% (inactive); in [11], 81.8% (inactive); in assay [12], 93.6% (inactive). Further, the growth is 9.02% (active) in [13]; 74.1% (inactive) in assay [14]; 72.8% (inactive) in [15]; 62.8% (inactive) in assay [16]; 93.3% (inactive) in [17]; 65.1% (inactive) in [18].

Source of the values: PubChem BioAssay (NCI).
